Laboratory results: PubChem BioAssay (NCI)
Compounds without any hit were thinned out: in the full panel of roughly 83,000, 20% have a hit.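 How to read the values: 0–100, growth inhibition (40 = 60% inhibited); 0, no net growth; -100 to 0, cell death (-40 = 40% of starting cells died; -100 = all dead).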 Activity calls are given as the source filed them. How the source made its calls: active means growth percent below 10; inactive means the rest.

System: HT29 colon
Test: NCI-60 one-dose screen, 48 h (100 = growth as untreated, 0 = no growth, -100 = all killed)
Conditions: 10 µM unless noted

| Compound | growth |
| --- | --- |
| O=NN1CCCc2cccc(O)c21 | 94.6% (inactive) |
| Fc1ccc2c(c1)c(-c1nc(-c3c[nH]c4ncccc34)cs1)cn2CCN1CCOCC1 | 47.7% (inactive) |
| CC(=O)Nc1nc2c(s1)CC[C@@]1(C)C2=CC[C@H]2[C@@H]3CC[C@H](O)[C@@]3(C)CC[C@@H]21 | 20.8% (inactive) |
| CN(C)CC(C(=O)Cc1ccccc1)c1ccccc1 (stereo unspecified) | 30% (inactive) |
| CCOC(=O)[C@@H](C)C[C@H](Cc1ccccc1)NC(=O)c1csc([C@@H](C[C@H](C(C)C)N(C)C(=O)[C@H](CCC(C)C)NC(=O)[C@H]2CCCCN2C)OC(C)=O)n1 | -14.9% (active) |
| CCCCCCCCCCCCCCCCCC1OC[C@H](COC(=O)O[C@@H](C(=O)O[C@H]2C[C@@]3(O)[C@@H](OC(=O)c4ccccc4)[C@@H]4[C@]5(OC(C)=O)CO[C@@H]5C[C@H](O)[C@@]4(C)C(=O)[C@H](OC(C)=O)C(=C2C)C3(C)C)[C@@H](NC(=O)c2ccccc2)c2ccccc2)O1 (stereo partly specified) | 15.7% (inactive) |
| c1cnc2[nH]cc(-c3csc(-c4cn(CCCCN5CCCCC5)c5ccccc45)n3)c2c1 | 34.4% (inactive) |
| C=C1C[C@](OC)([C@H](O)C(=O)N[C@@H](OC)[C@@H]2C[C@@H](O)C(C)(C)[C@@H](C[C@@H](COC)OC)O2)O[C@H](C)[C@@H]1C | -68.7% (active) |
| O=C(Nc1ccc(O)cc1)C(Cl)(Cl)Cl | 105% (inactive) |
| Cc1c(NS(=O)(=O)c2ccccc2)ccc([N+](=O)[O-])c1Cl | 76.4% (inactive) |
| CCCCN1CCCC[C@@H]1C(=O)N[C@H](C(=O)N(C)[C@H](C[C@@H](OC(C)=O)c1nc(C(=O)NC2CCC(C(=O)OC)CC2)cs1)C(C)C)C(C)C (stereo partly specified) | 14.8% (inactive) |
| Cn1cc(-c2csc(-c3cn(CCCCN4CCCCC4)c4ccc(F)cc34)n2)c2cccnc21 | -73.5% (active) |
| CC1=C(CN)C2=C(C)C3(CC3)[C@@](C)(O)C(=O)C2=C1 | 94.5% (inactive) |
| CC(=O)O[C@H]1C(=O)[C@@]2(C)[C@H]([C@H](OC(=O)c3ccccc3)[C@]3(O)C[C@H](OC(=O)[C@H](OC(=O)OC[C@H]4COC(C)(C)O4)[C@@H](NC(=O)c4ccccc4)c4ccccc4)C(C)=C1C3(C)C)[C@]1(OC(C)=O)CO[C@@H]1C[C@@H]2O | 2.46% (active) |
| Cn1cc(-c2csc(-c3cn(CCN4CCOCC4)c4ccc(F)cc34)n2)c2cccnc21 | 40.1% (inactive) |
| Brc1ccc2c(c1)c(-c1nc(-c3c[nH]c4ncccc34)cs1)cn2CCN1CCOCC1 | 57.8% (inactive) |
| COC(=O)[C@@H](C)C[C@H](Cc1ccccc1)NC(=O)c1csc([C@@H](C[C@H](C(C)C)N(C)C(=O)[C@@H](NC(=O)[C@H]2CCCCN2C)C2CCCCC2)OC(C)=O)n1 | -0.416% (active) |
| CC(=O)OC1CCC2(C)C(CCC3C2CC(=O)C2(C)C3CC(Sc3ccc(N(CCCl)CCCl)cc3)C2C(C)=O)C1 (stereo unspecified) | 11.9% (inactive) |
| COc1ccc(S(=O)(=O)N(Cc2ccc3c(c2)C=CC(C)(C)O3)c2ccccc2)cc1OC | 72.9% (inactive) |
| CC[C@H](C)[C@H](NC(=O)[C@H]1CCCCN1C)C(=O)N(C)[C@H](CC(=O)c1nc(C(=O)N[C@@H](Cc2ccccc2)C[C@H](C)C(=O)O)cs1)C(C)C | 78% (inactive) |
| COC(=O)[C@@H](C)C[C@H](Cc1ccccc1)NC(=O)c1csc([C@@H](C[C@H](C(C)C)N(C)C(=O)[C@@H](NC(=O)C23CC(NC(C)=O)(C2)C3)C2CC2)OC(C)=O)n1 | 20.9% (inactive) |
| O=C1CC2(CC3(Cl)C(Cl)=C(Cl)C2(Cl)C3(Cl)Cl)C(=O)O1 (stereo unspecified) | 113% (inactive) |
| C[n+]1c(/C=C/c2ccc(N(CCCl)CCCl)cc2)sc2ccccc21 | 40.9% (inactive) |
| CC[C@H](C)[C@H](NC(=O)NC(C)(C)C)C(=O)N(C)[C@H](C[C@@H](OC(C)=O)c1nc(C(=O)N[C@@H](Cc2ccccc2)C[C@H](C)C(=O)OC)cs1)C(C)C | 5.85% (active) |
| CCCCCCCC[N+](C)(CCCCCCCC)CCCCCCCC | -100% (active) |
| CC(=O)O[C@H]1C(=O)[C@@]2(C)[C@H]([C@H](OC(=O)c3ccccc3)[C@]3(O)C[C@H](OC(=O)[C@H](OC(=O)OC[C@@H]4COC(C)(C)O4)[C@@H](NC(=O)c4ccccc4)c4ccccc4)C(C)=C1C3(C)C)[C@]1(OC(C)=O)CO[C@@H]1C[C@@H]2O | -2.35% (active) |
